molecular target: ZNF721 full-length (Homo sapiens, UniProt Q8TF20-2 1-923); test: HT-SELEX; 20 mM HEPES pH 7, 140 mM KCl, 5 mM NaCl, 1 mM K2HPO4, 2 mM MgSO4, 100 uM EGTA, ZnSO4, 0.1% Tween20; room temperature, 1 h; high values mean tight binding; details: protein: ivt; tags: eGFP (N-terminal); dsDNA, one strand shown
Procedure, shortened: (§1)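 Full-length or DNA-binding-domain forms of a tagged transcription factor were produced in HEK293 lysate or cell-free extract and immobilised on beads. Incubation with a randomized 40-base DNA library ran for 1 h at room temperature in HEPES/KCl low-stringency buffer with Tween20, after which bound DNA was washed, heat-eluted, PCR-amplified over successive cycles and Illumina-sequenced. Binding strength is given as the relative k-mer count in selected reads, higher for tighter binding.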

Sequence of ZNF721 full-length (Q8TF20 other isoform, or with tags, fused parts or gaps): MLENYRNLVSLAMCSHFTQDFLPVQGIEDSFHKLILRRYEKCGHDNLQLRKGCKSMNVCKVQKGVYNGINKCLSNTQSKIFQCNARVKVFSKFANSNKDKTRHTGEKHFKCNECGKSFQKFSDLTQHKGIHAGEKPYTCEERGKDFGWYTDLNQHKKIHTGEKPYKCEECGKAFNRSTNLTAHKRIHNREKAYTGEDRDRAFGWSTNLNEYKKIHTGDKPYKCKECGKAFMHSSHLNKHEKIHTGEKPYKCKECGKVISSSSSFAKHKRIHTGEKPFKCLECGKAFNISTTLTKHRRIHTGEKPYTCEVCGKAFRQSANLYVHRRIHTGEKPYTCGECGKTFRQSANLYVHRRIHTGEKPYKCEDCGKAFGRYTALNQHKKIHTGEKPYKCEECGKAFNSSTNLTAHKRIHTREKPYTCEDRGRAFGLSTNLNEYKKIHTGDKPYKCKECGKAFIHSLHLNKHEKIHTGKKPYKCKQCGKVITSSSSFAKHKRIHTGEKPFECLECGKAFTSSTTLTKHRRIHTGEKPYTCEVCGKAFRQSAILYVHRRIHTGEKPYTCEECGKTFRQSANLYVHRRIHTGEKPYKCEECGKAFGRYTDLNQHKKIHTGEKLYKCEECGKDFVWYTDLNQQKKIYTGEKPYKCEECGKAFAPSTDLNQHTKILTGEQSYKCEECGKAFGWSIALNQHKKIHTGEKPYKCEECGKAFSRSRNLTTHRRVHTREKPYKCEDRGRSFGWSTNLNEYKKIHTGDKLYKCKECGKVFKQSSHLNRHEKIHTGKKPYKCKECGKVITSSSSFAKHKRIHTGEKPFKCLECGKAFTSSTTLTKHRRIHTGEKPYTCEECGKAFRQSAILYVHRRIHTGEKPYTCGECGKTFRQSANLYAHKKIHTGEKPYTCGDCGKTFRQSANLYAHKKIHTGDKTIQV

In order of rising binding signal:
1. CCCCCGGCCC  0.102 relative 10-mer count
2. CCCCCCTCAC  0.103 relative 10-mer count
3. GAAGCTATAC  0.107 relative 10-mer count
4. CGGTATGAAG  0.108 relative 10-mer count
5. AACCCCCACC  0.108 relative 10-mer count
6. CTCCGCCCCC  0.11 relative 10-mer count
7. CTTCATACCA  0.116 relative 10-mer count
8. CCCCCCCCCC  0.116 relative 10-mer count
9. ATAGCTTCAT  0.118 relative 10-mer count
10. CCCCGGCCCC  0.12 relative 10-mer count
11. CCCGCCCGCC  0.128 relative 10-mer count
12. CCCGCTCCCC  0.13 relative 10-mer count
13. CCAGCCCCCC  0.131 relative 10-mer count
14. CCCCTCCCGC  0.137 relative 10-mer count
15. CGCCGCCCCC  0.138 relative 10-mer count
16. AACCCACCCC  0.143 relative 10-mer count
17. AAGAAGCTAT  0.144 relative 10-mer count
18. AGCTTCTTTC  0.151 relative 10-mer count
19. ACCCGCCCCC  0.153 relative 10-mer count
20. ACTTCATACT  0.154 relative 10-mer count
21. CCCAGCCCCC  0.163 relative 10-mer count
22. AGTATGAAGC  0.167 relative 10-mer count
23. CGCCCCCCCC  0.171 relative 10-mer count
24. AAAAGCTATA  0.177 relative 10-mer count
25. AAAGCTATAC  0.183 relative 10-mer count
26. AGGTATGAAG  0.192 relative 10-mer count
27. CCCGCACCCC  0.193 relative 10-mer count
28. AGCTTCATAC  0.196 relative 10-mer count
29. CAAAAAAAGC  0.202 relative 10-mer count
30. CCCCTGCCCC  0.217 relative 10-mer count
31. CTTCATACCC  0.221 relative 10-mer count
32. AAGCTATACC  0.227 relative 10-mer count
33. GCTTCATACC  0.229 relative 10-mer count
34. CCCCGACCCC  0.24 relative 10-mer count
35. ATACACTTCA  0.245 relative 10-mer count
36. ATGTATGAAG  0.263 relative 10-mer count
37. GAAGTGTATC  0.279 relative 10-mer count
38. ACTTCATACA  0.358 relative 10-mer count
39. ATGAAGTGTA  0.376 relative 10-mer count
40. ACTTCATACC  0.377 relative 10-mer count

molecular target: ZNF721 DBD1 (Homo sapiens, UniProt Q8TF20-2 29-461); test: as above; details: protein: ivt; tags: eGFP (N-terminal); dsDNA, one strand shown
Procedure, shortened: as §1

Sequence of ZNF721 DBD1 (Q8TF20 17-449): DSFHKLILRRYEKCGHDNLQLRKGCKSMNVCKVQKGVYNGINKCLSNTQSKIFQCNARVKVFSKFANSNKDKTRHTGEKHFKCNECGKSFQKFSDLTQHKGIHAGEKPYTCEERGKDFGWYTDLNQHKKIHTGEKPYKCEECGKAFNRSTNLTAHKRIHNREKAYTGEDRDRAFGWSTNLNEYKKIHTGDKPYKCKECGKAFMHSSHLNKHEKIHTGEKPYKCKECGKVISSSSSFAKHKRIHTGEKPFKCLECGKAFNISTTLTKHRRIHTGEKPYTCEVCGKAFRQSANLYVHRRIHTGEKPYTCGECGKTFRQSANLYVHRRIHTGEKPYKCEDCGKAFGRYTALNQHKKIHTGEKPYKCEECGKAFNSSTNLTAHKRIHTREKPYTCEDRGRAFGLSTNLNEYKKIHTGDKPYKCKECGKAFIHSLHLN

In order of rising binding signal:
1. CCAGCCCCCC  0.00316 relative 10-mer count
2. CCCCGGCCCC  0.00358 relative 10-mer count
3. CCCCCCCCCC  0.00358 relative 10-mer count
4. CCCCCGGCCC  0.00394 relative 10-mer count
5. CCCGCCCGCC  0.0044 relative 10-mer count
6. CCCCCCTCAC  0.00482 relative 10-mer count
7. AACCCCCACC  0.00495 relative 10-mer count
8. ACCCGCCCCC  0.005 relative 10-mer count
9. CGCCGCCCCC  0.00518 relative 10-mer count
10. CCCAGCCCCC  0.00518 relative 10-mer count
11. CGCCCCCCCC  0.00527 relative 10-mer count
12. CCCGCTCCCC  0.00527 relative 10-mer count
13. CTCCGCCCCC  0.00537 relative 10-mer count
14. AACCCACCCC  0.00596 relative 10-mer count
15. CCCCTCCCGC  0.00665 relative 10-mer count
16. CCCCTGCCCC  0.00734 relative 10-mer count
17. CCCGCACCCC  0.00784 relative 10-mer count
18. CCCCGACCCC  0.00789 relative 10-mer count
19. CAAAAAAAGC  0.0258 relative 10-mer count
20. AAAAGCTATA  0.0882 relative 10-mer count
21. AAAGCTATAC  0.0924 relative 10-mer count
22. AGCTTCTTTC  0.125 relative 10-mer count
23. GAAGCTATAC  0.143 relative 10-mer count
24. CGGTATGAAG  0.15 relative 10-mer count
25. AAGCTATACC  0.155 relative 10-mer count
26. ATAGCTTCAT  0.158 relative 10-mer count
27. AAGAAGCTAT  0.16 relative 10-mer count
28. CTTCATACCA  0.165 relative 10-mer count
29. AGGTATGAAG  0.217 relative 10-mer count
30. ATACACTTCA  0.223 relative 10-mer count
31. AGTATGAAGC  0.232 relative 10-mer count
32. GAAGTGTATC  0.247 relative 10-mer count
33. ACTTCATACT  0.27 relative 10-mer count
34. ATGTATGAAG  0.279 relative 10-mer count
35. AGCTTCATAC  0.296 relative 10-mer count
36. GCTTCATACC  0.354 relative 10-mer count
37. CTTCATACCC  0.363 relative 10-mer count
38. ACTTCATACA  0.393 relative 10-mer count
39. ATGAAGTGTA  0.432 relative 10-mer count
40. ACTTCATACC  0.502 relative 10-mer count
